Hit rate of the full screen: of about 5,500 compounds, about 2,000 (36%) were called active. Another 18% or so got no clear call; they are omitted. Cut-off read from the data, not from the text of the source: active = normalized growth mostly below about 0.91 (no sharp cut-off); inconclusive = no clear call, values can overlap the other calls; inactive = mostly above about 0.92. The list shows a part of the results.
Experiment: chemical genetic growth profiling, strain panel (AID 1159580);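 note: tested at 20 µM; growth read once vehicle control cultures reached saturation at 30 °C; 1 = growth at the plate median or of vehicle wells; lower values mean less growth of the strain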
Details: S. cerevisiae deletion strains, growth OD

Measured: normalized growth

NC(COCc1ccccc1)C(=O)O (stereo not drawn)
inactive: locus YHR030C, strain SLT2, stronger effect = lower value 1.01 | locus YHR079C, strain IRE1, stronger effect = lower value 1 | locus YJL095W, strain BCK1, stronger effect = lower value 0.995 | locus YJR066W, strain TOR1, stronger effect = lower value 0.891 | locus YLR113W, strain HOG1, stronger effect = lower value 1.01 | locus YNL183C, strain NPR1, stronger effect = lower value 0.904 | locus YOR231W, strain MKK1, stronger effect = lower value 1.01 | locus YPL256C, strain CLN2, stronger effect = lower value 0.999

— PubChem BioAssay AID1159580 (chemical genetic matrix, 2015)
